From PubChem BioAssay AID624387 (National Center for Advancing Translational Sciences (NCATS), 2012)
Calls of active or inactive are those of the source. Calls come from the whole dose curve; as a rule, active = well fitted curve in the direction sought with a large enough effect; inactive = no such curve, though single readings can be large or run the other way.

target: Pyruvate kinase PKM (Homo sapiens) (UniProt P14618); experiment: qHTS for Activators of Human Muscle Isoform 2 Pyruvate Kinase: Extended Characterization using M1 for Probe 2; details: purified hPK-M1, Kinase-Glo ATP luminescence, 1 h; series mostly up to 57.7 µM
Sequence (P14618 whole entry, looked up, canonical isoform): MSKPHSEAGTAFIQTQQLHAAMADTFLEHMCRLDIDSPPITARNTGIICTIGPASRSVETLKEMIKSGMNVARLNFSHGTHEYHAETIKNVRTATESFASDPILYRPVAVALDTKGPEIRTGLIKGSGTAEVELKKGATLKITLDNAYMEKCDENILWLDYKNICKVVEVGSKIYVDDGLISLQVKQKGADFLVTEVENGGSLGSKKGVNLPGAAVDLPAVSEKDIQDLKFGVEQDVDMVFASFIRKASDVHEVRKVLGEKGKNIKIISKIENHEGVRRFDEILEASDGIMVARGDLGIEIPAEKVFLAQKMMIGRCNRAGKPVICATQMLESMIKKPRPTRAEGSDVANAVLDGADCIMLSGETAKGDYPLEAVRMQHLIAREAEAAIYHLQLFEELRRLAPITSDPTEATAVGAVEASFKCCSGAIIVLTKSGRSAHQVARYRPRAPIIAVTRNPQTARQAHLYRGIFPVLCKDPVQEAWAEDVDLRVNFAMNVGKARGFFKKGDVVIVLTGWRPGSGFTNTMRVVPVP
Protocol: Human pyruvate kinase muscle isoform 1 (hPK-M1) enzyme was supplied as a highly purified (>95% pure) preparation from Harvard Medical School and assayed for its ability to generate ATP from ADP using phosphoenolpyruvate (PEP) as a substrate. ATP generation was detected in a coupled reaction by luciferase-mediated luminescence, an ATP-dependent process. Pyruvate kinase substrates, PEP and ADP, were present in the assay at Km and approximately 10-fold below Km respectively. The enzyme was assayed at an intermediate level of activity to screen for both inhibitors and activators. NIH Chemical Genomics Center [NCGC] NIH Molecular Libraries Probe Centers Network [MLPCN] MLPCN Grant: MH085679 Assay Submitter (PI): Matthew G. Vander Heiden, Harvard Medical School
Three uL of substrate mix (at r.t.) in assay buffer (50 mM Imidazole pH7.2, 50 mM KCl, 7 mM MgCl2, 0.01% Tween 20, 0.05% BSA) was dispensed into white solid bottom 1,536 well microtiter plates so that the final concentrations of substrates in the assay were 0.1 mM ADP and 0.5 mM PEP. 23 nL of compound were delivered by a pin tool and 1 uL of enzyme mix (final concentration of 1 nM) in assay buffer (4 degree Celsius) was added. Plates were incubated at room temperature for 1 hour. Two uL of detection mix (Kinase-Glo, Promega; at 4 degree Celsius protected from light) was added and luminescence read by a ViewLux (Perkin Elmer) at 1 second exposure/plate. Data were normalized to the uninhibited (row 31). Additionally, a no enzyme and 5-fold enzyme control was dispensed in row 32, split equally between the two conditions.

outcome, inactive:
Cc1ccc(NS(=O)(=O)c2ccc3c(c2)CCC(=O)N3)cc1C
Cn1c2cc(S(C)=O)sc2c2cnn(Cc3cccc(N)c3)c(=O)c21 (stereo not given)
Nc1cccc(S(=O)(=O)N2CCCN(S(=O)(=O)c3ccc4c(c3)OCCO4)CC2)c1
COc1cccc(Cn2ncc3c4sc(S(C)=O)cc4n(C)c3c2=O)c1 (stereo not given)
O=S(=O)(c1ccc2c(c1)OCCO2)N1CCN(S(=O)(=O)c2c(F)cccc2F)CC1
